TDP1 cell noCPT – qHTS for Inhibitors of human tyrosyl-DNA phosphodiesterase 1 (TDP1): qHTS in cells in absence of CPT | actives 15% (n = 420,000) | DT40 Tdp1-/- hTDP1 cells, no CPT, ATP luminescence, 48 h | AID 686978, 2013 | Potency, µM (series often up to 46.2 µM), inactives show at the highest dose activity change, negative = growth inhibition, actives largely listed as inhibitors; also: potency is read from the fitted curve at half-maximal effect; nearly all actives have a fitted effect of over 55% in size
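Camptothecin absent (DMSO only). Human TDP1-complemented DT40 knockout cells, 400 cells/well, 37 °C for minimum 48 hr; ATP measured via CellTiter-Glo, 30 min dark incubation, luminescence.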
IL1B secr inh – inflammasome signaling inhibition, IL-1 beta readout | THP-1 LPS/ATP IL-1B secretion, AlphaLISA, 16 h; stronger effect = lower value | activity change, % at 57.5 µM | actives 4.7% (n = 360,000) | AID 743279; in the data active = activity change below about -50%; inconclusive = mostly about -30% to -49%
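Secreted IL-1B measured by AlphaLISA bead assay after 16 h compound exposure of THP-1 cells; compounds (final up to 57.5 uM) added 1 h before LPS (250 ng/mL) and ATP (1.25 mM) stimulation; lower signal means less secretion.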
TDP1 cell CPT – growth inhibition of DT40 Tdp1-/-;hTDP1 cells with camptothecin (screen for TDP1 inhibitors); chicken DT40 Tdp1-/-;hTDP1 cells + 20 nM CPT, ATP luminescence, 48 h; Potency, µM (top dose mostly 46.2 µM), for the others: at the top dose activity change, negative = growth inhibition, actives largely listed as inhibitors; actives 12% (n = 420,000); AID 686979; also: potency is read from the fitted curve at half-maximal effect; nearly all actives have a fitted effect of over 55% in size
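Chicken DT40 Tdp1-/- cells complemented with human TDP1, 400 cells/well, exposed to compounds plus 20 nM camptothecin for at least 48 h at 37 C; viability read as ATP content by CellTiter-Glo luminescence.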
ELG1 repair inh – inhibitors of ELG1-dependent DNA repair in HEK293T cells; HEK293T ELG1-luciferase reporter, luminescence, 16 h; DNA damage induced by 5-fluorouridine; Potency, µM (highest dose often 46.1 µM), for inactives: at the highest dose activity change, negative = inhibition, hits mostly inhibitors; actives 2.3% (n = 330,000); AID 504467; also: potency is read from the fitted curve at half-maximal effect; nearly all actives have a fitted effect of over 55% in size
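Overnight (16 hr) co-exposure of 2,000 cells/well to 5-fluorouridine and compound at 37 °C preceded detection. Luciferase was quantified via ONE-Glo luminescence; loss of signal denotes inhibition.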
Giardia kill – kills Giardia lamblia; Giardia lamblia trophozoite viability; activity change, % at 7.66 µM, hits read low; actives 0.15% (n = 340,000); in the data active = activity change below about -80%; inconclusive = between about -30% and that limit;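 also: parasites exposed to compound for two days anaerobically before the ATP read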
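Trophozoites 100 cells/well + cpd; 48 hrs, 37 deg C, anaerobic. ATPLite 1-Step added, 15-30 min RT, luminescence read (ATP-based viability).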
TDP1 inh – inhibitors of human tyrosyl-DNA phosphodiesterase TDP1. Q9NUW8. recombinant TDP1, AlphaScreen DNA substrate cleavage. Potency, µM (doses to about 130 µM), for inactives: at the top dose activity change, negative = inhibition, hits mostly inhibitors. actives 0.28% (n = 350,000). AID 485290; also: potency is read from the fitted curve at half-maximal effect; nearly all actives have a fitted effect of over 40% in size
Target sequence (Q9NUW8 whole entry, looked up): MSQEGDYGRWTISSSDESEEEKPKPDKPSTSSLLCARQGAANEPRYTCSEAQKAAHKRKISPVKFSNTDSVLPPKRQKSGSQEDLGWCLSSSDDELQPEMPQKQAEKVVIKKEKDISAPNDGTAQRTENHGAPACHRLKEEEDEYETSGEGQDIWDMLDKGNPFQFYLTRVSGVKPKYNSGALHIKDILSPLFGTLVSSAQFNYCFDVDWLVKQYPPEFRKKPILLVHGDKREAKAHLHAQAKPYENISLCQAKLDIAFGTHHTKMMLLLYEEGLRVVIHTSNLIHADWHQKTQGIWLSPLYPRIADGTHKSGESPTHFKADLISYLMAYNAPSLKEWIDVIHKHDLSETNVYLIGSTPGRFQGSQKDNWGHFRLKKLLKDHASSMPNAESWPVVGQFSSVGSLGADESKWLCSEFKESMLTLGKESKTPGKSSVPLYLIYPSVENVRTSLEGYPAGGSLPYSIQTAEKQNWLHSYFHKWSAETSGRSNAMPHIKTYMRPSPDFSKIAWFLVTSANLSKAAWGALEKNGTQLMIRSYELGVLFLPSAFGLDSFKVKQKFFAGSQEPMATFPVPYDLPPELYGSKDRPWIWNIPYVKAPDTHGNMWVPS
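Enzyme-compound mixtures sat 15 min at room temperature, followed by a 5 min reaction with 15 nM final substrate and 10 min with AlphaScreen beads. Recombinant human Tdp1 was used at 1 nM final.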
An asterisk follows results filed as active; u = inconclusive; x = not tested or not shown; [ ] = remark or other dose. This is a sample that favours compounds with a hit; in the whole collection about 19% have one here. Unless noted, calls follow the shape of the dose curve; as a rule, active = well fitted curve in the direction sought with a large enough effect; inconclusive = small, poorly fitted or top-dose-only effect, or another doubt; inactive = no such curve, though single readings can be large; an effect the other way counts as inactive or inconclusive. % is scaled to controls: 0 for no effect and ±100 for the full control effect.

SMILES	TDP1 cell noCPT	IL1B secr inh	TDP1 cell CPT	ELG1 repair inh	Giardia kill	TDP1 inh
CCOC(=O)c1c(NC(=O)COc2cccc3c2CCN(CC)C3=O)sc2c1CCC2	8.2µM*	-2	u	u	3	1%
COc1ccccc1S(=O)(=O)N(C)C[C@H]1Oc2ncc(Br)cc2C(=O)N([C@H](C)CO)C[C@H]1C	u	13	-22%	x	x	x
COc1ccc(CN2CC(=O)N(c3ccccc3OC)C2=S)cc1OC	-16%	25	-27%	-5%	19	x
CCCNC(=O)COc1coc(CN2CCN(c3ccc(F)cc3)CC2)cc1=O	15%	2	0%	-4%	-26	0%
Cn1c(=O)n(Cc2ccccc2)c2ccccc21	-2%	25	-15%	11%	5	2%
COc1ccccc1NC(=S)N(CCN(C)C)C(C)c1ccncc1 (configuration not stated)	-2%	0	-9%	-3%	-20	6%
Cc1cccc(C)c1NC(=O)C(c1cccc2ccccc12)n1c(=O)c(-c2cc3ccccc3[nH]2)nc2ccccc21 (configuration not stated)	9.2µM*	54	13µM*	x	x	x
O=C(NCCc1ccccc1)C1Cc2c(-c3ccccc3Oc3ccccc3)ccnc2O1 (configuration not stated)	u	-29	16µM*	x	x	x
COc1cc2sc3ccc(-c4ccc(N(C)C)nc4)cc3c(=O)c2cc1OC	5.8µM*	21	5.8µM*	x	-26	x
CCN(CC)CCCNC(=S)N1CCN(c2nc(-c3ccc(F)cc3)cs2)CC1	6.5µM*	-58*	15µM*	-5%	-24	x
COc1ccc(N(C)C(=O)c2ccc3c(Cl)c4c(nc3c2)CCCC4)c(OC)c1	-29%	u	u	-26%	u	8%
CC1CN(c2nc3ccccc3nc2SCC(=O)Nc2ccc(F)cc2)CC(C)O1 (configuration not stated)	u	-26	15µM*	16µM*	-20	x
N#C/C(=C(/O)COC(=O)c1ccc2c(c1)OCCO2)c1nc2ccccc2[nH]1	-1%	-66*	-4%	-7%	18	10%
CCC(C)N(C(=O)Cn1c(=O)cnc2ccccc21)C1CCS(=O)(=O)C1 (configuration not stated)	-3%	5	11%	14%	-16	0%
COc1ccc(CNC(=O)c2ccc3[nH]c(C)c(C)c3c2)c(OC)c1	u	x	-9%	x	x	5%
CN(C)c1cccc(C(=O)N(Cc2ccccc2)Cc2ccccc2)c1	u	-24	u	8%	-9	x
O=C(COC(=O)/C=C/c1ccc(C(F)(F)F)cc1)NCC1CCCO1 (configuration not stated)	u	-5	u	21%	-11	-1%
COc1ccc(NC(=O)N2CCN(c3ccc([N+](=O)[O-])cc3)CC2)cc1	2.3µM*	2	2.3µM*	8%	-12	6%
Cc1c(Cl)cccc1NS(=O)(=O)c1ccc2c(c1)C1C=CCC1C(c1ccc(C(=O)O)cc1)N2 (configuration not stated)	0%	-21	-6%	9%	4	x
COc1cccc(C2=CC(c3ccccc3O)NC(C)(C)N2)c1 (configuration not stated)	16µM*	x	13µM*	x	-8	4%
O=C(Cn1nnc2c(cnn2-c2ccccc2)c1=O)NCc1cccs1	23µM*	18	u	0%	-3	0%
Nc1nc2c(ncn2C2CC(O)C(CO)O2)c(=O)[nH]1 (configuration not stated)	5.8µM*	x	10µM*	x	x	9%[56.1 µM]
COc1ccccc1NC(=O)Nc1cc(NC(=O)Nc2ccccc2OC)c(C)nc1C	u	37	u	u	6	6%
O=C(NCc1cccs1)C1CCN(S(=O)(=O)c2cccc3nsnc23)CC1	-7%	-6	12%	-8%	3	2%
Cc1ccc(Cl)cc1-n1ncc2c(N3CCC(C)CC3)ncnc21	9.2µM*	x	23µM*	x	x	3%
COc1ccc(-n2nc(C(=O)NCC(=O)NCc3ccc(F)cc3)c3ccccc3c2=O)cc1OC	-26%	1	-2%	-16%	-8	6%[0.0935 µM]
